# Measurements published in PubChem BioAssay (NCI).
# Several values for one entry are separate records, joined by “and”; a condition that tells them apart may be missing. Equal entries are not always repeated. The panel holds about 83,000 compounds, 20% with a hit somewhere; the sample as a whole holds those more often.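 Cell lines were cultured in 96-well plates, exposed to a single compound concentration, and assessed for percent growth 48 hours later.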 Activity calls are given as the source filed them. Rule for the calls: active = growth percent below 10; inactive = the rest.
# Test system: SN12C renal
# Test: NCI-60 one-dose screen, 48 h (100 = growth as untreated, 0 = no growth, -100 = all killed)
# Conditions: 10 µM unless noted
row,Structure (SMILES),growth
1,Cn1c(-c2ccccc2)cc(=O)cc1-c1ccccc1,92.6% (inactive)
2,O=C1C2=C(Nc3cc(Cl)ccc3N2)OC1c1c[nH]c2ccc(COc3ccccc3)cc12 (stereo not drawn),71.3% (inactive)
3,COc1ccc(S(=O)(=O)c2ccc(F)cc2)cc1,97.8% (inactive)
4,CCOP(=O)(OCC)/C(C#N)=C/c1c(C)[nH]c2ccccc12,92% (inactive)
5,COc1ccc(CCNC(=S)NN)cc1OC,117% (inactive)
6,CS(=O)(=O)OCC1NC(=O)C(COS(C)(=O)=O)NC1=O (stereo not drawn),108% (inactive) and 111% (inactive)
7,COc1cc(NCCCCCCCNC(C)C)c2nccc(C)c2c1,78% (inactive) and 61.7% (inactive)
8,N=c1sc2ccccc2n1CC(=O)O,94.1% (inactive)
9,O=C1C=CC(=O)N1Cc1ccco1,87.3% (inactive)
10,N=C(N)N1CCc2ccccc2C1,90.8% (inactive) and 99.6% (inactive)
11,Cc1ccc(C(=O)c2ccc(C)cc2)cc1,92.6% (inactive) and 103% (inactive)
12,COC(=O)c1ccccc1Cl,105% (inactive)
13,O=C(Nc1ccccc1)OCC(CN1CCCCC1)OC(=O)Nc1ccccc1 (stereo not drawn),77.5% (inactive) and 94% (inactive)
14,N=C(N=C(N)N)N1CCOCC1,99.4% (inactive) and 96.7% (inactive)
15,Cc1cc2nc3ccc(=[N+](C)C)cc-3sc2cc1N,-65.9% (active) and -66.4% (active)
16,O=C1C=CC(n2cc(F)c(=O)[nH]c2=O)O1 (stereo not drawn),64.4% (inactive)
17,O=C1CCC(=O)N1CC1CC2CCC1C2 (stereo not drawn),94% (inactive) and 82.3% (inactive)
18,NCCSSC/C=C\CSSCCN,98.6% (inactive)
19,COC(=O)c1nc(N)nc(C(=O)OC)c1C(=O)c1cccc2ccccc12,99.5% (inactive)
20,COc1ccc(COC=O)cc1,101% (inactive)

row,Structure (SMILES),growth
1,CCCCNC(=O)c1ccccc1C,98.5% (inactive)
2,CC(=O)c1cccc(OC(=O)c2ccccc2)c1,91.2% (inactive)
3,CCNC1=CC(=O)c2ncccc2C1=O,-32.2% (active)
4,O=C(/C=C/C=C/c1ccc2c(c1)OCO2)N1CCCCC1,97.9% (inactive) and 100% (inactive)
5,CCN(CC)Cc1cc2[nH]c3c4ccc(Cl)cc4ncc3c2cc1OC,72.9% (inactive) and 78.8% (inactive)
6,C/C=C/C(=O)OCCCCCCCCCCCC,81.6% (inactive)
7,COc1ccc(CCn2cnn3c(=O)c4ccccc4nc3c2=O)cc1OC,107% (inactive) and 101% (inactive)
8,N#Cc1c[nH]n2ccnc12,99.8% (inactive)
9,NC1=NC(c2ccccc2)N=C(Nc2ccccc2)N1 (stereo not drawn),98.6% (inactive) and 99.1% (inactive)
10,Cc1nc(Nc2ccc(Cl)cc2)c2cnn(-c3ccccc3)c2n1,102% (inactive)
11,CC(C)(C)C1=CC(=O)C(C(C)(C)C)=CC1=O,93.7% (inactive) and 102% (inactive)
12,CC1(C)OC(=O)C(=Cc2ccc(C#N)cc2)C(=O)O1,104% (inactive) and 112% (inactive)
13,COC(=O)CCOc1ccccc1,110% (inactive)
14,Cc1cc(-c2ccc(N=Nc3c(C)nn(-c4ccc(S(=O)(=O)O)cc4)c3O)c(C)c2)ccc1N=Nc1ccc(O)c(C(=O)O)c1,95.8% (inactive)
15,OCc1ccccc1F,84.5% (inactive)
16,O=C(O)c1cc(=O)[nH]c(=O)[nH]1,98.7% (inactive) and 98.5% (inactive)
17,O=C(O)c1cccc(Br)c1,104% (inactive)
18,CCN(CC)C(CC(=O)c1ccccc1)C(=O)c1ccccc1 (stereo not drawn),93.4% (inactive)
19,O=S(=O)(O)c1ccc2cc(O)ccc2c1,105% (inactive)

# Test system: UO-31 renal
# Test: as above
# Conditions: 10 µM unless noted
row,Structure (SMILES),growth
1,Cn1c(-c2ccccc2)cc(=O)cc1-c1ccccc1,79% (inactive)
2,O=C1C2=C(Nc3cc(Cl)ccc3N2)OC1c1c[nH]c2ccc(COc3ccccc3)cc12 (stereo not drawn),51.2% (inactive)
3,COc1ccc(S(=O)(=O)c2ccc(F)cc2)cc1,83.8% (inactive)
4,CCOP(=O)(OCC)/C(C#N)=C/c1c(C)[nH]c2ccccc12,72.8% (inactive)
5,COc1ccc(CCNC(=S)NN)cc1OC,90.2% (inactive)
6,CS(=O)(=O)OCC1NC(=O)C(COS(C)(=O)=O)NC1=O (stereo not drawn),91.7% (inactive) and 94.1% (inactive)
7,COc1cc(NCCCCCCCNC(C)C)c2nccc(C)c2c1,38.4% (inactive) and 47.1% (inactive)
8,N=c1sc2ccccc2n1CC(=O)O,86.4% (inactive)
9,O=C1C=CC(=O)N1Cc1ccco1,62.6% (inactive)
10,N=C(N)N1CCc2ccccc2C1,82.8% (inactive) and 86.8% (inactive)
11,Cc1ccc(C(=O)c2ccc(C)cc2)cc1,76.9% (inactive) and 98.3% (inactive)
12,COC(=O)c1ccccc1Cl,93.8% (inactive)
13,O=C(Nc1ccccc1)OCC(CN1CCCCC1)OC(=O)Nc1ccccc1 (stereo not drawn),53.5% (inactive) and 66.7% (inactive)
14,N=C(N=C(N)N)N1CCOCC1,83.8% (inactive) and 85% (inactive)
15,Cc1cc2nc3ccc(=[N+](C)C)cc-3sc2cc1N,8.95% (active) and 36.6% (inactive)
16,O=C1C=CC(n2cc(F)c(=O)[nH]c2=O)O1 (stereo not drawn),63.4% (inactive)
17,O=C1CCC(=O)N1CC1CC2CCC1C2 (stereo not drawn),101% (inactive) and 95.5% (inactive)
18,NCCSSC/C=C\CSSCCN,80% (inactive)
19,COC(=O)c1nc(N)nc(C(=O)OC)c1C(=O)c1cccc2ccccc12,89.7% (inactive)
20,COc1ccc(COC=O)cc1,92.5% (inactive)

row,Structure (SMILES),growth
1,CCCCNC(=O)c1ccccc1C,94.4% (inactive)
2,CC(=O)c1cccc(OC(=O)c2ccccc2)c1,103% (inactive)
3,CCNC1=CC(=O)c2ncccc2C1=O,48.4% (inactive)
4,O=C(/C=C/C=C/c1ccc2c(c1)OCO2)N1CCCCC1,88.8% (inactive) and 74.4% (inactive)
5,CCN(CC)Cc1cc2[nH]c3c4ccc(Cl)cc4ncc3c2cc1OC,110% (inactive) and 66.2% (inactive)
6,C/C=C/C(=O)OCCCCCCCCCCCC,109% (inactive)
7,COc1ccc(CCn2cnn3c(=O)c4ccccc4nc3c2=O)cc1OC,93.3% (inactive) and 91.9% (inactive)
8,N#Cc1c[nH]n2ccnc12,94.7% (inactive)
9,NC1=NC(c2ccccc2)N=C(Nc2ccccc2)N1 (stereo not drawn),105% (inactive) and 89.7% (inactive)
10,Cc1nc(Nc2ccc(Cl)cc2)c2cnn(-c3ccccc3)c2n1,94.6% (inactive)
11,CC(C)(C)C1=CC(=O)C(C(C)(C)C)=CC1=O,93.1% (inactive) and 91.5% (inactive)
12,CC1(C)OC(=O)C(=Cc2ccc(C#N)cc2)C(=O)O1,94.3% (inactive) and 87.1% (inactive)
13,COC(=O)CCOc1ccccc1,86.8% (inactive)
14,Cc1cc(-c2ccc(N=Nc3c(C)nn(-c4ccc(S(=O)(=O)O)cc4)c3O)c(C)c2)ccc1N=Nc1ccc(O)c(C(=O)O)c1,69.1% (inactive)
15,OCc1ccccc1F,84.7% (inactive)
16,O=C(O)c1cc(=O)[nH]c(=O)[nH]1,78.8% (inactive) and 42.2% (inactive)
17,O=C(O)c1cccc(Br)c1,68.5% (inactive) and 88.8% (inactive)
18,CCN(CC)C(CC(=O)c1ccccc1)C(=O)c1ccccc1 (stereo not drawn),84.1% (inactive)
19,O=S(=O)(O)c1ccc2cc(O)ccc2c1,95.1% (inactive)
